This passage reports AC50 and outcome results from PubChem BioAssay (EPA / NIEHS).

The structures appear in SMILES notation. The source made the active and inactive calls. How the source made its calls: active means hit-call score of the fitted dose curve at least 0.9, where 1 is the maximum; inactive means score below 0.9.

Sequence of Fatty acid synthase (Homo sapiens) (P49327 whole entry, looked up): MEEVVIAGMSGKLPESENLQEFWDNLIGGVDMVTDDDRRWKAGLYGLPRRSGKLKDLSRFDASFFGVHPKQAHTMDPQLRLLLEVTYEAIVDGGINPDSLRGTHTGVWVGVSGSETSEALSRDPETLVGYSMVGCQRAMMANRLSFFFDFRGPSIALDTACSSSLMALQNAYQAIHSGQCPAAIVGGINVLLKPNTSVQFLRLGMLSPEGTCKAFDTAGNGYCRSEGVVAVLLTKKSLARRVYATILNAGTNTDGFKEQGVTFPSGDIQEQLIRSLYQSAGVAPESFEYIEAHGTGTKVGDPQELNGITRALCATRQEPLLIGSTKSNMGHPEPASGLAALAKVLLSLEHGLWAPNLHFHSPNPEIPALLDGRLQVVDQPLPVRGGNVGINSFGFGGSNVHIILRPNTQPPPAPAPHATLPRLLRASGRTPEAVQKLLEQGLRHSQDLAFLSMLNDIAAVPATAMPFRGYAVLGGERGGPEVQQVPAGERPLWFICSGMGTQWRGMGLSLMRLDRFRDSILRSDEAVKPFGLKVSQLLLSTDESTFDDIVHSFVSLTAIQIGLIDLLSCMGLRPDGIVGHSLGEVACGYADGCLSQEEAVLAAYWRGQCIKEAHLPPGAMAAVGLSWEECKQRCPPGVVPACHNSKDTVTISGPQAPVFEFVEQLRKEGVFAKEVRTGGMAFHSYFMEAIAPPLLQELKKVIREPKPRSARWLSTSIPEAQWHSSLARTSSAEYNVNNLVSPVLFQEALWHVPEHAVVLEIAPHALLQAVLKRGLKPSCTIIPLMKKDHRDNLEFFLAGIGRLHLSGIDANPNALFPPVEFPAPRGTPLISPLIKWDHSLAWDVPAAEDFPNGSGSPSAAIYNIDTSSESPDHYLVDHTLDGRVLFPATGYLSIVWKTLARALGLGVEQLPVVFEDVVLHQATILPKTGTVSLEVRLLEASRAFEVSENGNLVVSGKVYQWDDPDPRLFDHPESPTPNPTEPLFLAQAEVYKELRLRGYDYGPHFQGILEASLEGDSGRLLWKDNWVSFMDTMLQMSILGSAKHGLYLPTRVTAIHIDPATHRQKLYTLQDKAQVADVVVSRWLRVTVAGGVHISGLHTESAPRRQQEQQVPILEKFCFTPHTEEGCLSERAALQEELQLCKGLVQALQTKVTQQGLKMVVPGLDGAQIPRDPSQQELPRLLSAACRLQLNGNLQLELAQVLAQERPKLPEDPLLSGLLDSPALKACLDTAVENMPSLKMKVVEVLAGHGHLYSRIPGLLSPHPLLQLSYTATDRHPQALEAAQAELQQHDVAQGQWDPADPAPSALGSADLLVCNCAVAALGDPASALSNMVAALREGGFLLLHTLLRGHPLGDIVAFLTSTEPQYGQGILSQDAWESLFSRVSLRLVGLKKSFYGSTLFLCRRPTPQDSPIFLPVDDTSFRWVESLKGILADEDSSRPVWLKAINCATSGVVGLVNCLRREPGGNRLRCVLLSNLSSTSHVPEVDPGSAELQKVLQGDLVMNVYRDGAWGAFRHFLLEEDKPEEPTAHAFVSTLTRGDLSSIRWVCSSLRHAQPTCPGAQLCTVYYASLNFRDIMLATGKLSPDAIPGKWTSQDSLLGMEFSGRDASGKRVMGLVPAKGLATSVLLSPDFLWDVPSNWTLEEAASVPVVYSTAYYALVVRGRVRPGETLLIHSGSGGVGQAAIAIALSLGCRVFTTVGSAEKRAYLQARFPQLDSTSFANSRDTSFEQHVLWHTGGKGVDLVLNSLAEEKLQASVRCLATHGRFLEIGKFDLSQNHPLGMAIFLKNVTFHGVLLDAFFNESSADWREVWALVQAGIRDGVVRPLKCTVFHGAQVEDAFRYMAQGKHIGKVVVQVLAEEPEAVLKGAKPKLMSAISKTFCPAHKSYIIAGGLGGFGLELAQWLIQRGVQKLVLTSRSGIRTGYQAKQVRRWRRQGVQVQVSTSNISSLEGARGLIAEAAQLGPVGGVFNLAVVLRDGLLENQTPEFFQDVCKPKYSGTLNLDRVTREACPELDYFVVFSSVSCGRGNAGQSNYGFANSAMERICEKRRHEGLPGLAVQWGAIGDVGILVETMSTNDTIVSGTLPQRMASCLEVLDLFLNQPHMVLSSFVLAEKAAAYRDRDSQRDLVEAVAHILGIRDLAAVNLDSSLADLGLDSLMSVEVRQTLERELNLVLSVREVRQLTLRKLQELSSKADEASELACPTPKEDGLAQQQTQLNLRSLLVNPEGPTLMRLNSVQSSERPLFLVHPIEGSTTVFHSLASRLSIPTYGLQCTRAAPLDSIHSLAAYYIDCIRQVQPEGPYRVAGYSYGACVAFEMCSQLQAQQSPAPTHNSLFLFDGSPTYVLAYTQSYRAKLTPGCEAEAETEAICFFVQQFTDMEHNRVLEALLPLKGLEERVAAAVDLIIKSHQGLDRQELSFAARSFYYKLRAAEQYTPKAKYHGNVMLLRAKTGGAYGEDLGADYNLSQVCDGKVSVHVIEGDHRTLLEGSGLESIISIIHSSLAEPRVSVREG

Read-out in the assay: Fatty acid synthase (Homo sapiens) (UniProt P49327)
Description: LTEA_HepaRG_FASN: Life Technologies and Expression Analysis (LTEA) Assay for Fatty Acid Synthase (FASN) using HepaRG (AID 2283448).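 On AC50: differentiated human HepaRG liver cells in serum-free induction medium.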 Particulars: mRNA level, 48 h; actives raise or lower the signal. Put shortly: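 FASN transcript measured by TaqMan qRT-PCR, normalised to three housekeeping genes, after 48 h chemical exposure of HepaRG cells. Eight-point half-log series from 100 uM in 0.5% DMSO, duplicates; gain or loss fitted against vehicle.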
As usually defined, the AC50 is the midpoint of the concentration-response curve, whichever way the signal moves. On to `CSC1=N[C@@](C)(c2ccccc2)C(=O)N1Nc1ccccc1`, for which the AC50 was 66.1 µM (active).

Turning to `COP(=O)(OC)C(O)C(Cl)(Cl)Cl` (stereo not drawn), the molecule was classed as inactive.

For the molecule `CCC(CC)Nc1c([N+](=O)[O-])cc(C)c(C)c1[N+](=O)[O-]`, the molecule was called inactive.

For the molecule `Nc1c(Cl)cc([N+](=O)[O-])cc1Cl`, the concentration at half-maximal activity (AC50) was 16.9 µM (active).

On to `CCCCOC(=O)c1ccccc1C(=O)O`, for which the outcome was inactive.

Regarding `CCOP(=S)(OCC)OC(Cl)C(Cl)(Cl)Cl` (stereo not drawn), the outcome was inactive.

On to `CC1=NNC(=O)N(/N=C/c2cccnc2)C1`, for which the AC50 is 13.4 µM (active).

For `CCc1cccc(CC)c1N(COC)C(=O)CCl`, the call was inactive.

With `COP(=O)(OC)OC(Br)C(Cl)(Cl)Br` (stereo not drawn), the molecule was called inactive.

Turning to `CCCCSP(=O)(SCCCC)SCCCC`, the call was inactive.

With `CN1COCN(Cc2cnc(Cl)s2)C1=N[N+](=O)[O-]`, the call was inactive.

Turning to `CCOP(=O)(OCC)Oc1cc(C)nc(C(C)C)n1`, the molecule was called inactive.

For the molecule `CC(Oc1cccc(Cl)c1)C(=O)O` (stereo not drawn), the result was inactive.

As for `CCOP(=S)(Oc1cnc(C(C)(C)C)nc1)OC(C)C` (stereo not drawn), the AC50 was 82.4 µM (active).

`CC[C@H](C)[C@H]1O[C@]2(C=C[C@@H]1C)C[C@@H]1C[C@@H](C/C=C(\C)[C@@H](O[C@H]3C[C@H](OC)[C@@H](O[C@H]4C[C@H](OC)[C@@H](NC)[C@H](C)O4)[C@H](C)O3)[C@@H](C)/C=C/C=C3\CO[C@@H]4[C@H](O)C(C)=C[C@@H](C(=O)O1)[C@]34O)O2`: the AC50 is 16.4 µM (active).

Turning to `C[N+]1(C)CCCCC1`, the call was inactive.

`CCCCOC(=O)[C@@H](C)Oc1ccc(Oc2ccc(C#N)cc2F)cc1`: the result was inactive.

Take `Cc1nn(-c2cc(NS(C)(=O)=O)c(Cl)cc2Cl)c(=O)n1C(F)F`: the outcome was inactive.
